Measured values: PubChem BioAssay (EPA / NIEHS)
Inconclusive results are not listed. Some structures have more than one record in an assay (separate samples or runs), and their calls can disagree. Active and inactive are the calls of the source. Rule for the calls, unless noted: active = hit-call score of the fitted dose curve at least 0.9, where 1 is the maximum; inconclusive = response in the unintended direction; inactive = score below 0.9.

Tests used:
[1] = ATG_TAL_CIS: Attagene CIS-FACTORIAL HepG2 Assay for human TAL Basal Promoter (AID 2282966; active = hit-call score of the fitted dose curve at least 0.9, where 1 is the maximum; inactive = score below 0.9;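 note: background control endpoint measuring basal TAL promoter reporter mRNA not a specific factor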); details: HepG2 Attagene cis-factorial TAL promoter reporter; actives raise or lower the signal
Summary of the method: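 Steps: transfect HepG2 with multiple reporter transcription units; dose 24 h; isolate RNA, reverse-transcribe, PCR-amplify, label with 6-FAM, digest with HpaI; resolve by capillary electrophoresis. Bidirectional fitting against DMSO baseline.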

[2] = ATG_TGFb_CIS: Attagene CIS-FACTORIAL HepG2 Assay for human Transforming Growth Factor (TGF) (AID 2282967; active = hit-call score of the fitted dose curve at least 0.9, where 1 is the maximum; inactive = score below 0.9); details: HepG2 Attagene CIS TGFb reporter, mRNA transcription; actives raise or lower the signal
Summary of the method: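 Endogenous TGFB1-linked transcription factor activity read as reporter mRNA via RT-PCR and capillary electrophoresis, 24 h after dosing transiently transfected HepG2 cells. Gain or loss of signal fitted relative to DMSO.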

[3] = ATG_VDRE_CIS: Attagene CIS-FACTORIAL HepG2 Assay for human Vitamin D Receptor Element (VDRE) (AID 2282968; active = hit-call score of the fitted dose curve at least 0.9, where 1 is the maximum; inactive = score below 0.9); details: HepG2 VDRE cis-reporter transcription, actives raise or lower the signal
Summary of the method: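 Reporter mRNA induction, quantified by capillary electrophoresis of fluorescently labelled RT-PCR products, was read 24 h after dosing HepG2 cells carrying transiently transfected cis-regulated reporter units; gain or loss relative to DMSO.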

[4] = target: Estrogen receptor (Homo sapiens) (UniProt P03372); assay: ATG_ERa_TRANS: Attagene TRANS-FACTORIAL HepG2 Assay for human Estrogen Receptor alpha (ERa) (AID 2282970); details: HepG2 Attagene TRANS ERa GAL4 reporter, mRNA
Summary of the method: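 Multiplexed cell-based reporter format in HepG2: chimeric ERa-Gal4 protein drives GAL4-UAS reporter transcription. Fluorescent reporter mRNA quantified by capillary electrophoresis 24 hours after dosing; endpoint fitted as signal gain against DMSO.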

[5] = target: Steroid hormone receptor ERR1 (Homo sapiens) (UniProt P11474); assay: ATG_ERRa_TRANS: Attagene TRANS-FACTORIAL HepG2 Assay for human Estrogen-Related Receptor alpha (ERRa) (AID 2282971); details: HepG2 Attagene TRANS reporter, ERRa transactivation
Summary of the method: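 Signal gain relative to DMSO for an ERRa-Gal4 chimeric receptor, read as reporter mRNA by RT-PCR/capillary electrophoresis. Human HepG2 liver cells, transient multiplex reporter transfection, 24 h chemical exposure.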

[6] = target: X-box-binding protein 1 (Homo sapiens) (UniProt P17861); assay: ATG_Xbp1_CIS: Attagene CIS-FACTORIAL HepG2 Assay for human X-box Binding Protein 1 (XBP1) (AID 2282972; active = hit-call score of the fitted dose curve at least 0.9, where 1 is the maximum; inactive = score below 0.9); details: HepG2 XBP1 cis-element reporter, Attagene multiplex; actives raise or lower the signal
Sequence of X-box-binding protein 1 (Homo sapiens) (P17861 whole entry, looked up): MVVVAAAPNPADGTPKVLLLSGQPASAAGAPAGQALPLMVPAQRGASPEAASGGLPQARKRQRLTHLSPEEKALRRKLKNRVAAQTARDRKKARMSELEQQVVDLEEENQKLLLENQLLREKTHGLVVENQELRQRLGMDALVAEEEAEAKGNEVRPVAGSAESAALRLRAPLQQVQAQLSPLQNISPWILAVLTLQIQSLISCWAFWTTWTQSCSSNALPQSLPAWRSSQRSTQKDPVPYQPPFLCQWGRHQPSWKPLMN
Summary of the method: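 HepG2 cells transiently transfected with cis-regulated multiple reporter transcription units; endogenous transcription factor activity measured 24 hours after chemical dosing. Reporter mRNA quantified by RT-PCR, 6-FAM primer extension, HpaI digestion and capillary electrophoresis; bidirectional fitting versus DMSO.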

[7] = ATG_M_19_TRANS: Attagene TRANS-FACTORIAL HepG2 Assay for M19 Transcription Factor (Internal Marker) (AID 2282974); details: HepG2 Attagene TRANS-FACTORIAL M19 internal marker reporter
Summary of the method: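 Multiplexed TRANS format: HepG2 liver cells bearing transient GAL4-UAS reporter units, chemical treatment 24 h, reporter transcripts quantified by RT-PCR plus capillary electrophoresis. DMSO defines baseline.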

[8] = target: Estrogen-related receptor gamma (Homo sapiens) (UniProt P62508); assay: ATG_ERRg_TRANS: Attagene TRANS-FACTORIAL HepG2 Assay for human Estrogen-Related Receptor gamma (ERRg) (AID 2282977); details: HepG2 Attagene TRANS reporter, ERRg transactivation;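 note: hits increase reporter signal over DMSO so potencies reflect activators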
Sequence of Estrogen-related receptor gamma (Homo sapiens) (P62508 whole entry, looked up, the tested form may be a part): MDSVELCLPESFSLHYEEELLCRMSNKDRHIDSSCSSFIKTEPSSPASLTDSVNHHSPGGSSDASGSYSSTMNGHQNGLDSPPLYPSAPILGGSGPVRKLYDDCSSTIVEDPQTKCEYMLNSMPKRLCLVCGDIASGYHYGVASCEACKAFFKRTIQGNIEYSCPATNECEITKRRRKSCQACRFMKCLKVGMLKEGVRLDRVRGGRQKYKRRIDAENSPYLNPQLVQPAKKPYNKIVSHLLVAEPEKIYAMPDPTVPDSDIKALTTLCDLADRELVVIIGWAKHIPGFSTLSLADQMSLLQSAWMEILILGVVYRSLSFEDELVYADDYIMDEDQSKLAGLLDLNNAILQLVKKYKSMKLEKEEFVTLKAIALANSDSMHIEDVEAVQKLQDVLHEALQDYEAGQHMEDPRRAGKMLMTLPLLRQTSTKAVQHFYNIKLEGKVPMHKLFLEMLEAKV
Summary of the method: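 Transfect HepG2 with multiple GAL4-UAS reporter transcription units; dose chemicals 24 h; isolate RNA, reverse-transcribe with oligo(dT), PCR-amplify, label with 6-FAM, digest with HpaI; size fragments by capillary electrophoresis. DMSO serves as negative control.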

[9] = target: Glucocorticoid receptor (Homo sapiens) (UniProt P04150); assay: ATG_GR_TRANS: Attagene TRANS-FACTORIAL HepG2 Assay for human Glucocorticoid Receptor (GR) (AID 2282978); details: HepG2 Attagene TRANS GR reporter, mRNA transcription;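 note: activators score as hits since higher reporter transcript over DMSO is fitted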
Sequence of Glucocorticoid receptor (Homo sapiens) (P04150 whole entry, looked up, the tested form may be a part): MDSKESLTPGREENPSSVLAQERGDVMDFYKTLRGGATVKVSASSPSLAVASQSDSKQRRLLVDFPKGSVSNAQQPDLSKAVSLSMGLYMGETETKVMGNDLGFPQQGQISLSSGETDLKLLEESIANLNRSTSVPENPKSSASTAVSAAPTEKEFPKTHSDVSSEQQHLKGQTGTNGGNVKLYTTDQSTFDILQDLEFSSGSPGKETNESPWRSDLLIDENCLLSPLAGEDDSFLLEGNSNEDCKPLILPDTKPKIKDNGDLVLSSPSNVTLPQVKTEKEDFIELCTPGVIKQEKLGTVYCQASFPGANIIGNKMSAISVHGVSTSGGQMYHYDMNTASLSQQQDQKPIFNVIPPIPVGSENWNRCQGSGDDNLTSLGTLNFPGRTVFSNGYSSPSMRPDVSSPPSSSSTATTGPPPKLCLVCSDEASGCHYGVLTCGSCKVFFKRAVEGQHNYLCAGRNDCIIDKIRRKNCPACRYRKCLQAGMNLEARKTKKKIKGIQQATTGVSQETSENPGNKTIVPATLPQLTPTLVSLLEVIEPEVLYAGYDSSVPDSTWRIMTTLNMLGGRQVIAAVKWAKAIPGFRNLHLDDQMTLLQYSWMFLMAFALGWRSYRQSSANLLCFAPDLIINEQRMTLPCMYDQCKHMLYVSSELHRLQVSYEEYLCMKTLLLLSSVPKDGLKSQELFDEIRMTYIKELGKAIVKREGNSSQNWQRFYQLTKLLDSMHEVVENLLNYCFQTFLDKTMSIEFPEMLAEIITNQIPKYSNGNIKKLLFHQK
Summary of the method: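 Transiently transfected HepG2 cells express chimeric NR-GAL4 proteins acting on GAL4-UAS reporter units. Compounds are applied for 24 h. mRNA induction over DMSO is measured by capillary electrophoresis.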

[10] = target: Bile acid receptor (Homo sapiens) (UniProt Q96RI1); assay: ATG_FXR_TRANS: Attagene TRANS-FACTORIAL HepG2 Assay for Farnesoid X Receptor (FXR) (AID 2282979); details: HepG2 Attagene TRANS FXR-GAL4 reporter transcription;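 note: hits raise reporter mRNA above DMSO so AC50 marks FXR activation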
Summary of the method: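 After 24 h chemical treatment of transfected HepG2 cells, GAL4-UAS reporter transcripts driven by an exogenous FXR-GAL4 fusion were measured by RT-PCR and capillary electrophoresis. Increases over DMSO were fitted.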

[11] = target: Oxysterols receptor LXR-alpha (Homo sapiens) (UniProt Q13133); assay: ATG_LXRa_TRANS: Attagene TRANS-FACTORIAL HepG2 Assay for human Liver X Receptor alpha (LXRa) (AID 2282980); details: HepG2 Attagene TRANS reporter, LXRa transactivation
Sequence of Oxysterols receptor LXR-alpha (Homo sapiens) (Q13133 whole entry, looked up, the tested form may be a part): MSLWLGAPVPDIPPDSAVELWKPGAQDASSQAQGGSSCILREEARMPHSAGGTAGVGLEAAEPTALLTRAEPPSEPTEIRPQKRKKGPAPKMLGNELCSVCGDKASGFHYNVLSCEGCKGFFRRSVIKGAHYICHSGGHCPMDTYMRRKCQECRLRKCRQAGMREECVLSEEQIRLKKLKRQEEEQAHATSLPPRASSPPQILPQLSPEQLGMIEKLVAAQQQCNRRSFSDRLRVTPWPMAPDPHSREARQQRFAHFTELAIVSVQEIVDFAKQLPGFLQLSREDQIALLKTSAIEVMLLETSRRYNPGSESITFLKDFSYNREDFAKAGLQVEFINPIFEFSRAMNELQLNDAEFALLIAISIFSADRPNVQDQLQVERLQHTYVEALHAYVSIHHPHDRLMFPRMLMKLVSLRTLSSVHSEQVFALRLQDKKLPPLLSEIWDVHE
Summary of the method: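 In this multiplexed TRANS system, compounds act on HepG2 cells carrying GAL4-UAS reporter units and a receptor-GAL4 fusion for 24 h. Induced reporter RNA is amplified, fluorescently labelled and sized by capillary electrophoresis, with DMSO as baseline.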

[12] = target: Oxysterols receptor LXR-beta (Homo sapiens) (UniProt P55055); assay: ATG_LXRb_TRANS: Attagene TRANS-FACTORIAL HepG2 Assay for human Liver X Receptor beta (LXRb) (AID 2282981); details: HepG2 Attagene TRANS GAL4-LXRb reporter, mRNA
Sequence of Oxysterols receptor LXR-beta (Homo sapiens) (P55055 whole entry, looked up, the tested form may be a part): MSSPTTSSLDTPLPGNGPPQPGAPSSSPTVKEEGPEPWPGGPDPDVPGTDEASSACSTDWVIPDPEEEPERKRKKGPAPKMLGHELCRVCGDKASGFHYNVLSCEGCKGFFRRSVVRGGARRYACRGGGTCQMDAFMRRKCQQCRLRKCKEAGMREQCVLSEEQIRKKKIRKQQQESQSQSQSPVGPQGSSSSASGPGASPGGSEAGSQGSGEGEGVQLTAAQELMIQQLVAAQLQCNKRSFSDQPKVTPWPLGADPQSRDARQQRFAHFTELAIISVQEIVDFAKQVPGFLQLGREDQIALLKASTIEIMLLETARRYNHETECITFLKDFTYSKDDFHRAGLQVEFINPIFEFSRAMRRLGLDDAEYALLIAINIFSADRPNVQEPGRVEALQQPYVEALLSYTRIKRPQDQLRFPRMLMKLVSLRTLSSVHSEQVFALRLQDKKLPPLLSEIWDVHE
Summary of the method: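 Transient transfection HepG2 (multiplexed RTUs, GAL4-UAS); NR-Gal4 chimera; 24 h exposure; RNA → RT-PCR → 6-FAM primer extension → HpaI → CE; increase vs DMSO.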

[13] = target: Hepatocyte nuclear factor 4-alpha (Homo sapiens) (UniProt P41235); assay: ATG_HNF4a_TRANS: Attagene TRANS-FACTORIAL HepG2 Assay for human Hepatocyte Nuclear Factor 4 alpha (HNF4a) (AID 2282982); details: HepG2 HNF4a transactivation reporter, mRNA readout
Sequence of Hepatocyte nuclear factor 4-alpha (Homo sapiens) (P41235 whole entry, looked up, the tested form may be a part): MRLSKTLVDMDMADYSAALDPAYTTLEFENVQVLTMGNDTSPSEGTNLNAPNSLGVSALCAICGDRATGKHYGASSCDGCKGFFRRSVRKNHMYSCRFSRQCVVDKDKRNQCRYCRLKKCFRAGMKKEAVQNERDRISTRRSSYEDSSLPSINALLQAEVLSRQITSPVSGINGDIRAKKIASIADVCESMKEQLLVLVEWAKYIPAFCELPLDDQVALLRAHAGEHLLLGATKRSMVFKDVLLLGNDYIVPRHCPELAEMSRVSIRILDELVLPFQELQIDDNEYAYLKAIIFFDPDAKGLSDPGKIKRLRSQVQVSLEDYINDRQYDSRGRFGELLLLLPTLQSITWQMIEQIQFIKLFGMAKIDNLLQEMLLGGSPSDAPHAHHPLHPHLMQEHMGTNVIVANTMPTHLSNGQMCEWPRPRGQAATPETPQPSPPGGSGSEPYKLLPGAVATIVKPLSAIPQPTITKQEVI
Summary of the method: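 Readout is fluorescent reporter-transcript fragments resolved by capillary electrophoresis after RT-PCR from HepG2 cells dosed for 24 h. Cells carried transfected GAL4-UAS reporter constructs measuring exogenous NR-GAL4 chimera activity; DMSO served as baseline.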

[14] = ATG_M_06_TRANS: Attagene TRANS-FACTORIAL HepG2 Assay for M06 Transcription Factor (Internal Marker) (AID 2282983); details: HepG2 Attagene TRANS M06 internal marker reporter;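 note: reporter transcript level by RT-PCR then capillary electrophoresis fluorescence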
Summary of the method: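 Internal-marker background readout from a multiplexed TRANS reporter system in HepG2; 24 h dosing; mRNA induction quantified by RT-PCR plus capillary electrophoresis fluorescence; DMSO as negative control and baseline.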

[15] = ATG_M_32_TRANS: Attagene TRANS-FACTORIAL HepG2 Assay for M32 Transcription Factor (Internal Marker) (AID 2282984); details: HepG2 Attagene TRANS M32 internal marker reporter;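 note: transcript level of a background control reporter unit measured by RT-PCR and capillary electrophoresis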
Summary of the method: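 Measures reporter mRNA induction in human HepG2 liver cells after 24 h chemical treatment. Transcripts from transiently transfected GAL4-UAS reporter units are amplified, fluorescently labelled and sized by capillary electrophoresis; gain of signal relative to DMSO.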

[16] = target: Transcriptional activator Myb (Homo sapiens) (UniProt P10242); assay: ATG_Myb_CIS: Attagene CIS-FACTORIAL HepG2 Assay for human Myeloblastosis (Myb) Proto-Oncogene Transcription Factor (AID 2282986; active = hit-call score of the fitted dose curve at least 0.9, where 1 is the maximum; inactive = score below 0.9); details: HepG2 Attagene CIS-FACTORIAL Myb reporter transcription; actives raise or lower the signal
Sequence of Transcriptional activator Myb (Homo sapiens) (P10242 whole entry, looked up): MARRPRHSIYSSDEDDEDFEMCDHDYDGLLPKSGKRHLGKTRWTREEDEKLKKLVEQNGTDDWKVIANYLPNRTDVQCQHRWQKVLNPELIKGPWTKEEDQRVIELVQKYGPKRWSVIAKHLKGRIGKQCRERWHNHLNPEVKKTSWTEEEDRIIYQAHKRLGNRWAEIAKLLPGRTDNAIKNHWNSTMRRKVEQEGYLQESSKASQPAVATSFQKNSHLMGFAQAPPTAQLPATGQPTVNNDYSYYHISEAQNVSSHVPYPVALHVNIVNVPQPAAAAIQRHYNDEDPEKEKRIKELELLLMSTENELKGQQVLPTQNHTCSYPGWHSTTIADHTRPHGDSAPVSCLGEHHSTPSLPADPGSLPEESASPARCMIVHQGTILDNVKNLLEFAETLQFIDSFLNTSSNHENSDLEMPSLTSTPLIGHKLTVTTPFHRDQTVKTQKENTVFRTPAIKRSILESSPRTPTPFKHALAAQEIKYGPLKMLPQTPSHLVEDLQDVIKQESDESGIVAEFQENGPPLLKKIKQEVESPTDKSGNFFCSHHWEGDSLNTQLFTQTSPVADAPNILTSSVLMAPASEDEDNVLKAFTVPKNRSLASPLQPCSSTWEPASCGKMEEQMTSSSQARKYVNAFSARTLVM
Summary of the method: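 Using HepG2 liver cells bearing transiently transfected cis-promoter reporter constructs, the assay measures induction or loss of reporter mRNA after 24 hours of dosing. Detection used fluorescently labeled RT-PCR products separated by capillary electrophoresis.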

[17] = target: Nuclear respiratory factor 1 (Homo sapiens) (UniProt Q16656); assay: ATG_NRF1_CIS: Attagene CIS-FACTORIAL HepG2 Assay for human Nuclear Respiratory Factor 1 (NRF1) Orphan Gene (AID 2282987; active = hit-call score of the fitted dose curve at least 0.9, where 1 is the maximum; inactive = score below 0.9); details: HepG2 NRF1 cis-element reporter, Attagene multiplex; actives raise or lower the signal
Sequence of Nuclear respiratory factor 1 (Homo sapiens) (Q16656 whole entry, looked up): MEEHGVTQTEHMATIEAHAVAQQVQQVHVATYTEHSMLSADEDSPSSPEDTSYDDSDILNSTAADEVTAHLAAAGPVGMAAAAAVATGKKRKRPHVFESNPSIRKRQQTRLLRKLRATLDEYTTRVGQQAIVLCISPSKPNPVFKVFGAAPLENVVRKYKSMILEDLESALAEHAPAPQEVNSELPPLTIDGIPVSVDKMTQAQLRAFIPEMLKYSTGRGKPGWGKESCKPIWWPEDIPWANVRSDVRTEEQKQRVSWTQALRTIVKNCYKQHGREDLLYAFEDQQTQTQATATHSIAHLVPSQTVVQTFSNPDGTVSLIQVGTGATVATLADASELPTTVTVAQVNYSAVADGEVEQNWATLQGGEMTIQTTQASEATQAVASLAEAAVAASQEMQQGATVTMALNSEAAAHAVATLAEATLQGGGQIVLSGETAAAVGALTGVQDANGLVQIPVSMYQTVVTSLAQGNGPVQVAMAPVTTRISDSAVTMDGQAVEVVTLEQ
Summary of the method: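 Reporter mRNA induction or loss in HepG2 cells after 24 h dosing; cis-regulated reporter constructs report endogenous transcription-factor activity. Quantified by RT-PCR/capillary electrophoresis fluorescence, DMSO-referenced.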

[18] = ATG_GAL4_TRANS: Attagene TRANS-FACTORIAL HepG2 Assay for GAL4 (Internal Marker) (AID 2282976); details: HepG2 Attagene TRANS GAL4 internal marker reporter
Summary of the method: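 Liver HepG2 line bearing multiplexed GAL4-UAS reporter constructs; 24 h chemical treatment. Transcripts were quantified as fluorescent fragments on capillary electrophoresis after RT-PCR and HpaI cut, with activity fitted upward from DMSO.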

[19] = target: Nuclear receptor subfamily 4 group A member 2 (Homo sapiens) (UniProt P43354); assay: ATG_NURR1_TRANS: Attagene TRANS-FACTORIAL HepG2 Assay for human Nuclear Receptor Related Protein 1 (NURR1) (AID 2282985); details: HepG2 Attagene TRANS reporter, mRNA readout
Sequence of Nuclear receptor subfamily 4 group A member 2 (Homo sapiens) (P43354 whole entry, looked up, the tested form may be a part): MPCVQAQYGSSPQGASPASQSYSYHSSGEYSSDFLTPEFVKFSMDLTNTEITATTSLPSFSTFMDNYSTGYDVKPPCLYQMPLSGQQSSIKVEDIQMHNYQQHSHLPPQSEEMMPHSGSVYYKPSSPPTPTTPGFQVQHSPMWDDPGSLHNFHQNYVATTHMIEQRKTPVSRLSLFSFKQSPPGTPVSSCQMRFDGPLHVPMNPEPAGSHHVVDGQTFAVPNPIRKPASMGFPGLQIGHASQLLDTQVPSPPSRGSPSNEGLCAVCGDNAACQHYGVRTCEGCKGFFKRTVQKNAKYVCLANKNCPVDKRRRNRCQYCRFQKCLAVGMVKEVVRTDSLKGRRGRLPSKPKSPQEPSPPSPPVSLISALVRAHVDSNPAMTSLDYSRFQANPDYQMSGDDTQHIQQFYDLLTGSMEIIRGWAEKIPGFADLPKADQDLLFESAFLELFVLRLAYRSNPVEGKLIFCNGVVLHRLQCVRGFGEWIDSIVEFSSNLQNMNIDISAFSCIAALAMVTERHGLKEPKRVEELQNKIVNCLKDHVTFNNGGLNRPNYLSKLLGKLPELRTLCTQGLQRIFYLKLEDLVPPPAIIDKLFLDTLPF
Summary of the method: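 Transient transfection of HepG2, human liver cells, with multiple GAL4-UAS reporter transcription units. Cells dosed 24 h, RNA isolated, reverse-transcribed, PCR-amplified, FAM-labelled, HpaI-digested, sized by capillary electrophoresis. DMSO served as negative control.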

[20] = target: Nuclear receptor subfamily 1 group I member 3 (Homo sapiens) (UniProt Q14994); assay: ATG_CAR_TRANS: Attagene TRANS-FACTORIAL HepG2 Assay for human Constitutive Androstane Receptor (CAR) (AID 2282969); details: HepG2 Attagene TRANS-FACTORIAL CAR reporter;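 note: activators raise reporter mRNA above DMSO so AC50 marks induction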
Sequence of Nuclear receptor subfamily 1 group I member 3 (Homo sapiens) (Q14994 whole entry, looked up, the tested form may be a part): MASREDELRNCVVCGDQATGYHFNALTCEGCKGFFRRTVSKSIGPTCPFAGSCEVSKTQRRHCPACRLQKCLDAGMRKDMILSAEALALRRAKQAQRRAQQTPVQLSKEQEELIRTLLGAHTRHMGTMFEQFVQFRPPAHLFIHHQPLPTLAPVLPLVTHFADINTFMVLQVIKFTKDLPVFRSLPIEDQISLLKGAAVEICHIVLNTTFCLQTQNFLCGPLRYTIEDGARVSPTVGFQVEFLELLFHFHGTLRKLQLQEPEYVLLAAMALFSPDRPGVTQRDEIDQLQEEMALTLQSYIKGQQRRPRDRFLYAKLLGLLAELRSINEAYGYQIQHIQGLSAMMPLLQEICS
Summary of the method: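 Readout is reporter mRNA induction, quantified by fluorescent primer extension and capillary electrophoresis after RT-PCR. Cells were HepG2 transiently carrying chimeric NR-Gal4 constructs with GAL4-UAS reporters, treated for 24 h; activity scored upward from DMSO.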

c1ccc(C[n+]2cccc3ccccc32)cc1
outcome [1]: inactive | outcome [2]: inactive | outcome [3]: inactive | outcome [4]: inactive | outcome [5]: inactive | outcome [6]: inactive | outcome [7]: inactive | outcome [8]: inactive | outcome [9]: inactive | outcome [10]: inactive | outcome [11]: inactive | outcome [12]: inactive | outcome [13]: inactive | outcome [14]: inactive | outcome [15]: inactive | outcome [16]: inactive | outcome [17]: inactive

OCCO
outcome [1]: inactive | outcome [2]: inactive | outcome [3]: inactive | outcome [4]: inactive | outcome [6]: inactive | outcome [7]: inactive | outcome [18]: inactive | outcome [12]: inactive | outcome [13]: inactive | outcome [15]: inactive | outcome [16]: inactive

CCCOC(=O)c1cc(O)c(O)c(O)c1
outcome [1]: inactive | outcome [2]: inactive | outcome [3]: inactive | AC50 [4]: 14.5 µM (active) | outcome [6]: inactive | outcome [7]: inactive | outcome [10]: inactive | outcome [12]: inactive | outcome [13]: inactive | outcome [14]: inactive | outcome [19]: inactive | outcome [16]: inactive

O=C=NCCCCCCN=C=O
outcome [1]: inactive | outcome [2]: inactive | outcome [3]: inactive | outcome [4]: inactive | outcome [6]: inactive | outcome [7]: inactive | outcome [18]: inactive | outcome [10]: inactive | outcome [11]: inactive | outcome [12]: inactive | outcome [14]: inactive | outcome [15]: inactive | outcome [16]: inactive | outcome [17]: inactive

O=C1CCC(C2CCCCC2)CC1
outcome [1]: inactive | outcome [2]: inactive | AC50 [3]: 86.8 µM (active) | outcome [3]: inactive | outcome [20]: inactive | outcome [6]: inactive | outcome [7]: inactive | outcome [18]: inactive | outcome [8]: inactive | outcome [9]: inactive | outcome [10]: inactive | outcome [11]: inactive | outcome [12]: inactive | outcome [14]: inactive | outcome [15]: inactive | outcome [19]: inactive | AC50 [16]: 147 µM (active) | outcome [16]: inactive

Cc1cccc2ccccc12
outcome [1]: inactive | outcome [2]: inactive | outcome [3]: inactive | outcome [20]: inactive | outcome [4]: inactive | outcome [5]: inactive | outcome [6]: inactive | outcome [7]: inactive | outcome [18]: inactive | outcome [10]: inactive | outcome [12]: inactive | outcome [13]: inactive | outcome [14]: inactive | outcome [15]: inactive | outcome [19]: inactive | outcome [16]: inactive

COc1cccc([C@H](O)C2CCN(CCc3ccc(F)cc3)CC2)c1OC
outcome [1]: inactive | outcome [2]: inactive | outcome [3]: inactive | outcome [4]: inactive | outcome [6]: inactive | outcome [7]: inactive | outcome [18]: inactive | outcome [9]: inactive | outcome [10]: inactive | outcome [15]: inactive | outcome [16]: inactive

CCCCCCCCN(C)CCCCCCCC
outcome [1]: inactive | outcome [2]: inactive | outcome [3]: inactive | outcome [20]: inactive | AC50 [4]: 30.4 µM (active) | outcome [6]: inactive | outcome [7]: inactive | outcome [18]: inactive | outcome [8]: inactive | outcome [9]: inactive | outcome [13]: inactive | outcome [14]: inactive | outcome [15]: inactive | outcome [19]: inactive | outcome [16]: inactive | outcome [17]: inactive
